# Source: PubChem BioAssay (NCI)
# Values joined by “and” are separate entries in the source; they are usually repeats but may differ in a detail not shown here. Equal entries are not always repeated. About 79,000 compounds went through this panel and 15% of them were active in at least one assay; those are over-represented in the sample as a whole. Where a structure was tested more than once in an assay, its records may differ in their call. Active and inactive are the calls of the source. Rule as the data show it: active = growth inhibition above about 70%; inactive = the rest.
# How the values were obtained:
# [1] = NCI Yeast Anticancer Drug Screen. Data for the rad52 strain (AID 147);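 also: 0% = growth of vehicle-treated control cultures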; details: S. cerevisiae rad52 mutant growth inhibition, stronger effect = higher value
# Summary of the method: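 Measured: yeast growth inhibition. System: strain with a defined DNA damage repair alteration. Reference: vehicle-treated control cultures.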
# [2] = NCI Yeast Anticancer Drug Screen. Data for the wt1 strain (AID 149);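 also: 0% = growth of vehicle-treated wt1 cultures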; details: S. cerevisiae wt1 strain (SPY 50644) growth inhibition, stronger effect = higher value
# Summary of the method: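 wt1 strain grown with compound or vehicle; inhibition taken from the growth difference.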
# [3] = NCI Yeast Anticancer Drug Screen. Data for the rad50EPP+ strain (AID 151);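 also: 0% = growth of vehicle-treated control cultures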; details: S. cerevisiae rad50 mutant strain, stronger effect = higher value
# Summary of the method: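 One strain with a rad50 alteration (rad50EPP+) was compound-treated, its growth then compared to that of vehicle controls.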
# [4] = NCI Yeast Anticancer Drug Screen. Data for the mgt1 strain (AID 153); details: S. cerevisiae mgt1 mutant growth inhibition, stronger effect = higher value
# Summary of the method: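 After exposure of the mgt1 yeast mutant to compound, growth was measured and reported as inhibition compared with vehicle controls.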
# [5] = NCI Yeast Anticancer Drug Screen. Data for the rad50 strain (AID 155);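 also: 0% = growth of vehicle-only cultures of the same strain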; details: S. cerevisiae rad50 strain growth inhibition, stronger effect = higher value
# Summary of the method: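 DNA repair mutant yeast, compound exposure, growth read-out; inhibition is taken relative to vehicle.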
# [6] = NCI Yeast Anticancer Drug Screen. Data for the mec2-1 strain (AID 157); details: S. cerevisiae mec2-1 strain, stronger effect = higher value
# Summary of the method: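 Test agents were screened against the mec2-1 yeast strain, with defined DNA repair or cell cycle alteration. Growth was scored as inhibition against vehicle-only controls.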
# [7] = NCI Yeast Anticancer Drug Screen. Data for the rad14 strain (AID 159);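 also: 0% = growth of vehicle-treated control cultures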; details: S. cerevisiae rad14 strain growth inhibition, stronger effect = higher value
# Summary of the method: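 DNA repair-defective yeast, compound-exposed; % growth inhibition derived by comparison with vehicle-treated controls.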
# [8] = NCI Yeast Anticancer Drug Screen. Data for the sgs1 mgt1 strain (AID 161);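 also: 0% = growth of cultures given vehicle only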; details: S. cerevisiae sgs1 mgt1 strain, stronger effect = higher value
# Summary of the method: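 Mutant yeast exposed to compound; growth scored against vehicle-only wells.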
# [9] = NCI Yeast Anticancer Drug Screen. Data for the CLN2oe strain (AID 163);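 also: 0% = growth of vehicle-only control cultures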; details: S. cerevisiae CLN2oe strain, stronger effect = higher value
# Summary of the method: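 Here, growth inhibition in a cell-cycle-altered yeast strain after compound exposure was quantified against vehicle control growth.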
# [10] = NCI Yeast Anticancer Drug Screen. Data for the cln2 rad14 strain (AID 165);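 also: 0% = growth equal to vehicle treated cultures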; details: S. cerevisiae cln2 rad14 strain, stronger effect = higher value
# Summary of the method: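 Growth of compound-exposed yeast (cln2 rad14 genotype) measured and expressed as inhibition relative to vehicle.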
# [11] = NCI Yeast Anticancer Drug Screen. Data for the bub3 strain (AID 167); details: S. cerevisiae bub3 mutant strain, stronger effect = higher value
# Summary of the method: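 In this screen, a yeast mutant lacking normal mitotic checkpoint function is challenged with compound. Relative growth versus vehicle gives the inhibition value.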
# [12] = NCI Yeast Anticancer Drug Screen. Data for the wt2 strain (AID 169);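 also: 0% = growth of vehicle-treated yeast cultures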; details: S. cerevisiae wt2 strain growth inhibition, stronger effect = higher value
# Summary of the method: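 Genetically defined yeast strains from a DNA-repair/cell-cycle panel were used. Compound-exposed yeast growth was measured, and the inhibition was calculated relative to vehicle treatment.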
# [13] = NCI Yeast Anticancer Drug Screen. Data for the sgs1 strain (AID 173);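 also: 0% = growth of vehicle-only control cultures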; details: S. cerevisiae sgs1 mutant, stronger effect = higher value
# Summary of the method: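 Relative growth inhibition, referenced to vehicle, was determined in a yeast strain with a defined alteration affecting DNA damage repair or cell cycle control after compound exposure.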
# [14] = NCI Yeast Anticancer Drug Screen. Data for the mlh1 rad18 strain (AID 175); details: S. cerevisiae mlh1 rad18 strain growth inhibition, stronger effect = higher value
# Summary of the method: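 In this whole-cell yeast screen, a strain with altered DNA damage repair is challenged with compound, and its growth is measured against matched vehicle-treated controls.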
# [15] = NCI Yeast Anticancer Drug Screen. Data for the rad18 strain (AID 177); details: S. cerevisiae rad18 mutant growth inhibition, stronger effect = higher value
# Summary of the method: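 Screen uses a yeast strain with a defined lesion in DNA damage repair; compound effect is read as loss of growth compared to untreated vehicle cultures.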
# [16] = at 5.0 µM (retest, dose inferred, filed as 0.5)
# [17] = at 50.0 µM (retest, dose inferred, filed as 5.0)
smiles,measurement,setting,value
COc1ccc(C(=O)C(CN(C)C)CN(C)C)cc1,growth inhibition,[1]; at 1.2 µM,-14% (inactive)
same,growth inhibition,[1]; at 3.7 µM,30% (inactive)
same,growth inhibition,[1]; at 11.0 µM,30% (inactive)
same,growth inhibition,[1]; at 33.0 µM,29% (inactive)
same,growth inhibition,[1]; at 100.0 µM,48% (inactive)
same,growth inhibition,[2]; at 1.2 µM,-5% (inactive)
same,growth inhibition,[2]; at 3.7 µM,-1% (inactive)
same,growth inhibition,[2]; at 11.0 µM,-4% (inactive)
same,growth inhibition,[2]; at 33.0 µM,3% (inactive)
same,growth inhibition,[2]; at 100.0 µM,40% (inactive)
same,growth inhibition,[3]; at 1.2 µM,10% (inactive)
same,growth inhibition,[3]; at 3.7 µM,19% (inactive)
same,growth inhibition,[3]; at 11.0 µM,9% (inactive)
same,growth inhibition,[3]; at 33.0 µM,13% (inactive)
same,growth inhibition,[3]; at 100.0 µM,17% (inactive)
same,growth inhibition,[4]; at 1.2 µM,-26% (inactive)
same,growth inhibition,[4]; at 3.7 µM,-12% (inactive)
same,growth inhibition,[4]; at 11.0 µM,-8% (inactive)
same,growth inhibition,[4]; at 33.0 µM,11% (inactive)
same,growth inhibition,[4]; at 100.0 µM,77% (active)
same,growth inhibition,[5]; at 1.2 µM,7% (inactive)
same,growth inhibition,[5]; at 3.7 µM,-1% (inactive)
same,growth inhibition,[5]; [16],26% (inactive) and 8% (inactive)
same,growth inhibition,[5]; at 11.0 µM,-2% (inactive)
same,growth inhibition,[5]; at 33.0 µM,11% (inactive)
same,growth inhibition,[5]; [17],52% (inactive) and 35% (inactive)
same,growth inhibition,[5]; at 50.0 µM,35.8% (inactive) and 45.3% (inactive)
same,growth inhibition,[5]; at 100.0 µM,51% (inactive)
same,growth inhibition,[6]; at 1.2 µM,-20% (inactive)
same,growth inhibition,[6]; at 3.7 µM,-9% (inactive)
same,growth inhibition,[6]; [16],14% (inactive) and 1% (inactive)
same,growth inhibition,[6]; at 11.0 µM,-4% (inactive)
same,growth inhibition,[6]; at 33.0 µM,9% (inactive)
same,growth inhibition,[6]; [17],63% (inactive) and 41% (inactive)
same,growth inhibition,[6]; at 50.0 µM,74.2% (active) and 75.8% (active)
same,growth inhibition,[6]; at 100.0 µM,68% (inactive)
same,growth inhibition,[7]; at 1.2 µM,-13% (inactive)
same,growth inhibition,[7]; at 3.7 µM,-8% (inactive)
same,growth inhibition,[7]; at 11.0 µM,-2% (inactive)
same,growth inhibition,[7]; at 33.0 µM,19% (inactive)
same,growth inhibition,[7]; at 100.0 µM,24% (inactive)
same,growth inhibition,[8]; [16],34% (inactive) and 14% (inactive)
same,growth inhibition,[8]; [17],59% (inactive) and 35% (inactive)
same,growth inhibition,[8]; at 50.0 µM,32.8% (inactive) and 61.8% (inactive)
same,growth inhibition,[9]; at 1.2 µM,15% (inactive)
same,growth inhibition,[9]; at 3.7 µM,12% (inactive)
same,growth inhibition,[9]; at 11.0 µM,6% (inactive)
same,growth inhibition,[9]; at 33.0 µM,33% (inactive)
same,growth inhibition,[9]; at 100.0 µM,46% (inactive)
same,growth inhibition,[10]; [16],11% (inactive) and 20% (inactive)
same,growth inhibition,[10]; [17],31% (inactive) and 36% (inactive)
same,growth inhibition,[10]; at 50.0 µM,21.6% (inactive) and 30.7% (inactive)
same,growth inhibition,[11]; at 1.2 µM,-18% (inactive)
same,growth inhibition,[11]; at 3.7 µM,-5% (inactive)
same,growth inhibition,[11]; [16],21% (inactive) and 19% (inactive)
same,growth inhibition,[11]; at 11.0 µM,-2% (inactive)
same,growth inhibition,[11]; at 33.0 µM,11% (inactive)
same,growth inhibition,[11]; [17],51% (inactive) and 33% (inactive)
same,growth inhibition,[11]; at 50.0 µM,0.15% (inactive) and 75.1% (active)
same,growth inhibition,[11]; at 100.0 µM,74% (active)
same,growth inhibition,[12]; at 1.2 µM,12% (inactive)
same,growth inhibition,[12]; at 3.7 µM,1% (inactive)
same,growth inhibition,[12]; at 11.0 µM,4% (inactive)
same,growth inhibition,[12]; at 33.0 µM,36% (inactive)
same,growth inhibition,[12]; at 100.0 µM,79% (active)
same,growth inhibition,[13]; at 1.2 µM,-7% (inactive)
same,growth inhibition,[13]; at 3.7 µM,29% (inactive)
same,growth inhibition,[13]; at 11.0 µM,26% (inactive)
same,growth inhibition,[13]; at 33.0 µM,32% (inactive)
same,growth inhibition,[13]; at 100.0 µM,78% (active)
same,growth inhibition,[14]; [16],57% (inactive) and 12% (inactive)
same,growth inhibition,[14]; [17],92% (active) and 27% (inactive)
same,growth inhibition,[14]; at 50.0 µM,8.1% (inactive) and 64.3% (inactive)
same,growth inhibition,[15]; at 1.2 µM,-3% (inactive)
same,growth inhibition,[15]; at 3.7 µM,-8% (inactive)
same,growth inhibition,[15]; at 11.0 µM,-23% (inactive)
same,growth inhibition,[15]; at 33.0 µM,-3% (inactive)
same,growth inhibition,[15]; at 100.0 µM,66% (inactive)
